# Assay results taken from PubChem BioAssay.
# Active and inactive are the calls of the source. Unless noted, how the calls were made is not given here.
# Legend:
# [1] = compound effects on lung adenocarcinoma cell viability – A549, calcein-AM fluorescence, 48 h, basal, profiling panel (AID 1162); details: higher = more signal; further: test concentration not given here
# [2] = compound effects on differentiated 3T3-L1 adipocyte viability – cell-based, 3T3-L1 adipocytes, calcein-AM fluorescence, 48 h, basal, profiling panel (AID 1163); details: 3T3-L1 adipocytes viability, higher = more signal; further: test concentration not given here
# [3] = compound effects on hepatocellular carcinoma cell viability – HepG2, calcein-AM fluorescence, 48 h, basal, profiling panel (AID 1164); details: higher = more signal; further: test concentration not given here
# [4] = compound effects on multiple myeloma cell viability – MM1S, calcein-AM fluorescence, 48 h, basal, profiling panel (AID 1165); details: higher = more signal;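 further: viability of MM1S multiple myeloma cells under basal unstimulated conditions; test concentration not given here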
# [5] = calcein-AM signal in unstimulated myeloma cells – cell-based, calcein-AM fluorescence, 48 h, PK04 Diversity Set, profiling panel (AID 1166); details: RPMI8226 myeloma viability, higher = more signal;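 further: cells grown under basal conditions without added stimulus; test concentration not given here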
# [6] = JC-1 mitochondrial signal, unstimulated HepG2 cells – cell-based, JC-1 fluorescence, 24 h, 100 nL compound, profiling panel (AID 1167); details: HepG2 mitochondrial potential, higher = more signal; further: test concentration not given here
# [7] = JC-1 mitochondrial signal, unstimulated adipocytes – cell-based, JC-1 fluorescence, 3T3-L1 adipocytes, 24 h, 100 nL compound, profiling panel (AID 1168); details: JC-1 mitochondrial fluorescence, higher = more signal, called active from +8 up or from −8 down; further: test concentration not given here
# [8] = JC-1 mitochondrial signal, unstimulated myeloma cells – cell-based, JC-1 fluorescence, RPMI8226, 24 h, 100 nL compound, profiling panel (AID 1169); details: JC-1 mitochondrial potential fluorescence, higher = more signal; further: test concentration not given here
# [9] = JC-1 mitochondrial signal, unstimulated MM1S myeloma – cell-based, JC-1 fluorescence, 24 h, 100 nL compound, profiling panel (AID 1170); details: MM1S mitochondrial potential, higher = more signal; further: test concentration not given here
# [10] = resazurin metabolic signal in A549 cells – cell-based, resazurin fluorescence, 24 h, PK04 Diversity Set, profiling panel (AID 1171); details: A549 viability, higher = more signal, called active from +8 up or from −8 down; further: test concentration not given here
# [11] = resazurin metabolic signal in HepG2 cells – cell-based, resazurin fluorescence, 24 h, PK04 Diversity Set, profiling panel (AID 1172); details: HepG2 viability, higher = more signal; further: test concentration not given here
# [12] = budding yeast growth changes without added modifier – OD600, strain BY4716, 24 h, basal condition, primary screen (AID 1173); details: S. cerevisiae BY4716 growth, OD600, 24 h; higher = more signal, called active from +8 up or from −8 down
# [13] = viability profiling in MM1S myeloma cells – cell-based, resazurin fluorescence, basal, 24 h, PK04 Diversity Set, profiling panel (AID 1174); details: higher = more signal, called active from +8 up or from −8 down; further: test concentration not given here
# [14] = target: Dihydroorotate dehydrogenase (quinone), mitochondrial (Plasmodium falciparum (isolate 3D7)) (UniProt Q08210); assay: inhibition of P. falciparum DHODH – biochemical, C-terminal His tag, absorbance 600 nm, primary screen (AID 1175); details: PfDHODH enzyme, DCIP absorbance 600 nm; higher = more signal, called active from +8 up or from −8 down;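 further: recombinant parasite enzyme with a five histidine tag at its C terminus; test concentration not given here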
# [15] = inhibition of PAO1 biofilm formation – strain PAO1, LB-PBS medium, absorbance 600 nm, primary screen (AID 1176); further: test concentration not given here; details: P. aeruginosa PAO1 growth/biofilm, A600, 12 h; higher = more signal
# [16] = growth modulation of vineyard yeast isolate – strain RM11-1a, OD600, basal, 24 h, primary screen (AID 1177);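 further: cultures grown under basal conditions with no added stressor; test concentration not given here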; details: S. cerevisiae RM11-1a growth, OD600, 24 h; higher = more signal, called active from +8 up or from −8 down
# [17] = growth of efflux-deficient E. coli DRC39 – strain DRC39, OD650, 24 h, E. coli filamentation inducers, primary screen (AID 1178);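 further: growth measured as culture turbidity by optical density at 650 nm; test concentration not given here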; details: E. coli DRC39 acrAB, higher = more signal, called active from +8 up or from −8 down
# [18] = growth of efflux-deficient E. coli DRC39 – strain DRC39, OD650, 48 h, E. coli filamentation inducers, primary screen (AID 1179);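 further: screen aims at cell division blockers that make cells filament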; details: E. coli DRC39 delta-acrAB growth, higher = more signal, called active from +8 up or from −8 down
# [19] = viability profiling in RPMI8226 myeloma cells – cell-based, resazurin fluorescence, basal, 24 h, PK04 Diversity Set, profiling panel (AID 1180); details: higher = more signal;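 further: RPMI8826 multiple myeloma cell line at 5000 cells per well; test concentration not given here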
# [20] = target: E3 ubiquitin-protein ligase XIAP (Homo sapiens) (UniProt P98170); assay: small molecules binding XIAP protein – biophysical, small-molecule microarray, fluorescence 635 nm, primary screen (AID 1181); details: higher = more signal;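 further: score merges 667 nm emission and signal to noise over triplicate slides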
# E3 ubiquitin-protein ligase XIAP (Homo sapiens), sequence (P98170 whole entry, looked up): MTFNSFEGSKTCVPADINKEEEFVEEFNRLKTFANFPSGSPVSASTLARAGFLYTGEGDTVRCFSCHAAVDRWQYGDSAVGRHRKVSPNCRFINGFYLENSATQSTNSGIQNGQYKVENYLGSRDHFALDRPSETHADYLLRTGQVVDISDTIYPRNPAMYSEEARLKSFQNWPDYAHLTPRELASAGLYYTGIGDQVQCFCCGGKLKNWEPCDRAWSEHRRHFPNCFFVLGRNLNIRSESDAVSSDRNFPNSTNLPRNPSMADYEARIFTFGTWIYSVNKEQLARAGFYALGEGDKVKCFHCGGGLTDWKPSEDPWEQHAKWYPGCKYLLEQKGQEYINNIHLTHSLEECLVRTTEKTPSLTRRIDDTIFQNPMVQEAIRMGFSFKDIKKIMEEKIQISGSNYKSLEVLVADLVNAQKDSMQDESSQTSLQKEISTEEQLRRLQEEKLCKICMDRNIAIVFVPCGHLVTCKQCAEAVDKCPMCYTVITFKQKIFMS
# Dihydroorotate dehydrogenase (quinone), mitochondrial (Plasmodium falciparum (isolate 3D7)), sequence (Q08210 whole entry, looked up): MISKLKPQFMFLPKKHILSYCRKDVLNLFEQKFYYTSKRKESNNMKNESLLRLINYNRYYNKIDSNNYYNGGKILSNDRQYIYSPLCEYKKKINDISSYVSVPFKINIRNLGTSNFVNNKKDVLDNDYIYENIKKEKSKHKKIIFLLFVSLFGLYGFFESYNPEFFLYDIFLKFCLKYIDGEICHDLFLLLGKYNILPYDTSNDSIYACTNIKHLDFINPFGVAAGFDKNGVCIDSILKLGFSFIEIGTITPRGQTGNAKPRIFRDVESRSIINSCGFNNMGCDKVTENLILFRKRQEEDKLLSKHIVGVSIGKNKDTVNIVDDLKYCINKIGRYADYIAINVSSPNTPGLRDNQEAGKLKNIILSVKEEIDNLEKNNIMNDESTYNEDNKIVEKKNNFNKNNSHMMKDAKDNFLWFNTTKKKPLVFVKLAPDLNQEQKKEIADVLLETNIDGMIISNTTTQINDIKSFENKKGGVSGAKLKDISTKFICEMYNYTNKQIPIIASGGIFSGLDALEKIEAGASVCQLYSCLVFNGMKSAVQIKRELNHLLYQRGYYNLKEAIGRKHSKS
Structure (SMILES),z-score [1],z-score [2],z-score [3],z-score [4],z-score [5],z-score [6],z-score [7],z-score [8],z-score [9],z-score [10],z-score [11],z-score [12],z-score [13],composite z-score [14],z-score [15],z-score [16],z-score [17],z-score [18],z-score [19],composite z-score [20]
CC(C)[Si](C#CCCCC#N)(O[C@H](c1ccccc1)c1cn(Cc2ccccc2)nn1)C(C)C,0.059,-0.454,-0.213,0.444,-0.34,0.604,0.0406 (inactive),0.993,-1.31,-0.235 (inactive),-0.538,-6.51 (inactive),0.118 (inactive),-0.0054 (inactive),0.584 (inactive),-0.431 (inactive),-0.25 (inactive),0.0331 (inactive),0.424,-0.0025
C=C[C@H]1C(C(=O)OCC)=CC[C@@H](c2ccccc2)N1S(=O)(=O)c1ccc(C)cc1,-0.438,-1.05,-0.708,-0.465,-1.46,5.08,-0.517 (inactive),-0.309,-1.21,0.69 (inactive),0.149,1.32 (inactive),-0.172 (inactive),0.319 (inactive),0.257 (inactive),1.39 (inactive),-0.621 (inactive),-0.183 (inactive),-0.667,0.199
CN(C)C(=O)[C@]1(Cc2ccccc2CN=[N+]=[N-])N=C(c2ccc(OCCCO)cc2)O[C@@H]1c1ccccc1,-2.01,0.894,-1.65,-3.16,-4.37,-0.117,-0.58 (inactive),-1.33,-1.37,0.721 (inactive),0.747,-0.948 (inactive),-0.535 (inactive),-0.366 (inactive),-0.137 (inactive),0.787 (inactive),0.294 (inactive),-0.296 (inactive),-1.16,-0.127
COc1ccc(C#Cc2ccc3c(c2)[C@]2(C(=O)N3)[C@H](c3ccc(OCCO)cc3)N3[C@H](c4ccccc4)[C@H](c4ccccc4)OC(=O)[C@H]3[C@@H]2C(=O)NC[C@H](O)c2ccccc2)cc1,0.357,-0.177,1.08,0.373,-1.46,-1.04,4.7 (inactive),-0.808,-1.4,0.0652 (inactive),0.0814,3.07 (inactive),-0.883 (inactive),-18.4 (active),2.34 (inactive),4.84 (inactive),0.595 (inactive),0.863 (inactive),-1.08,0.18
COc1ccc([Si](C)(C)[C@@H]2[C@@H](CCO)O[C@]3(C(=O)N(Cc4ccccc4)c4ccc(N5CCOC5=O)cc43)[C@H]2C)cc1,-1.39,1.67,-1.26,-2.34,-3.44,-0.309,0.168 (inactive),-0.947,-0.756,-1.94 (inactive),-1.13,1.81 (inactive),-2.51 (inactive),-0.981 (inactive),0.933 (inactive),4.01 (inactive),-0.957 (inactive),-0.978 (inactive),-2.79,0.0605
CCCCCCc1nc(Cc2cc(OC)c(OC)c(OC)c2)cc2c1[Si](C(C)C)(C(C)C)OC2,-1.79,0.5,0.0671,-3.02,-4.45,0.785,0.705 (inactive),-1.06,-0.48,1.64 (inactive),0.842,0.273 (inactive),0.0456 (inactive),-2.69 (inactive),-0.215 (inactive),-0.0979 (inactive),-0.284 (inactive),-0.279 (inactive),-0.295,0.0009
CCCN1C(=O)[C@@]2(Cc3ccccc31)N=C(c1ccc(OCCCO)cc1)O[C@H]2c1ccccc1,-1.06,0.526,-1.1,-3.51,-4.16,-0.895,0.201 (inactive),-1.16,-0.502,-1.11 (inactive),0.293,-3.07 (inactive),-2 (inactive),-0.172 (inactive),-0.124 (inactive),0.806 (inactive),-0.305 (inactive),-1.03 (inactive),-1.7,-0.212
COC(=O)c1c(CC[C@@H](CO)NC(=O)N[C@@H](C)Cn2cc(-c3ccccn3)nn2)oc(C(C)=O)c1C(=O)OC,-0.495,0.526,-0.239,0.226,-0.858,-0.182,-0.857 (inactive),-0.181,-0.0849,-1.38 (inactive),-0.962,-0.369 (inactive),0.0168 (inactive),-2.74 (inactive),-0.109 (inactive),-0.37 (inactive),-0.207 (inactive),-0.605 (inactive),-0.921,0.0808
Oc1ccc2cc[n+](Cc3cc4c(cc3Br)OCO4)cc2c1,1.58,-0.35,0.312,0.677,-1.77,-1.12,0.418 (inactive),-0.123,0.313,-0.585 (inactive),-0.269,-0.72 (inactive),-0.526 (inactive),-0.625 (inactive),-0.159 (inactive),1.31 (inactive),0.364 (inactive),0.161 (inactive),-0.135,-0.281
O=C1NC(=O)C2C1C=CC(C(O)c1ccco1)N2Nc1ccc(Cl)cc1Cl (stereo not given),-0.396,-0.792,-1.16,-1.57,-0.941,-1.96,-0.298 (inactive),-0.977,-0.218,-2.08 (inactive),-2.04,-17 (active),-1.41 (inactive),0.893 (inactive),0.711 (inactive),-5.34 (inactive),-0.725 (inactive),-1.86 (inactive),-1.28,0.257
NC(=O)NCC#Cc1ccc2c(c1)[C@]1(C(=O)N2)[C@H](c2ccccc2OCCO)N2[C@H](c3ccccc3)[C@H](c3ccccc3)OC(=O)[C@H]2[C@@H]1C(=O)O,-0.371,-0.161,-1.06,-0.253,0.713,-0.716,0.485 (inactive),0.689,-0.394,1.73 (inactive),1.87,-0.462 (inactive),0.877 (inactive),-1.96 (inactive),-0.0199 (inactive),-0.246 (inactive),0.614 (inactive),-0.727 (inactive),0.327,-0.287
CC(C)=C1C(=O)C(c2ccccc2)=C2CN3C(=O)N(CCc4ccccc4)C(=O)[C@]3(Cc3ccc(C(F)(F)F)cc3)[C@H]21,0.549,0.66,-0.232,-1.14,-1.16,-1.5,-0.876 (inactive),-0.699,-0.746,-0.327 (inactive),-1.09,0.908 (inactive),-1.32 (inactive),-0.29 (inactive),0.799 (inactive),0.12 (inactive),-0.943 (inactive),-0.633 (inactive),-1.19,-0.213
C=CCC(OC(C)=O)[C@@H]1[C@@H](N(Cc2cccc3ccccc23)C(=O)Cc2ccc(F)cc2)c2cc(OCCCO)ccc2N1C(=O)c1ccc2ccccc2c1 (stereo not given in full),0.937,1,0.975,-0.222,-0.754,2.9,-0.249 (inactive),-0.774,-0.45,1.25 (inactive),0.921,0.274 (inactive),0.697 (inactive),0.339 (inactive),-0.0057 (inactive),0.036 (inactive),0.655 (inactive),0.83 (inactive),0.276,0.34
O=C(C1N=C(c2ccc(OCCCO)cc2)N(c2ccccc2)O1)N1CCCCC1 (stereo not given),0.775,0.936,0.772,0.301,0.609,0.223,-0.716 (inactive),-0.779,-0.313,1.07 (inactive),0.377,-0.769 (inactive),1.15 (inactive),-0.152 (inactive),-1.35 (inactive),-0.587 (inactive),0.457 (inactive),0.15 (inactive),0.188,0.0761
CCOc1cc(C(O)C2C=CC3C(=O)NC(=O)C3N2Nc2ccc(Cl)cc2Cl)ccc1O (stereo not given),-1.33,-0.337,-0.672,-0.433,-0.236,-1.19,-1.05 (inactive),-0.76,0.172,-0.873 (inactive),-1.37,0.203 (inactive),-2.35 (inactive),0.0681 (inactive),1.4 (inactive),0.358 (inactive),-0.748 (inactive),-0.75 (inactive),-1.68,0.659
CO[C@H]1O[C@H](CO)[C@@H](OC(=O)Nc2ccccc2)[C@H](OC(=O)c2cc3ccccc3[nH]2)[C@H]1OC(=O)c1cc2ccccc2[nH]1,-0.14,0.544,0.131,-0.294,-0.939,1.12,2.46 (inactive),-0.766,-0.61,-2.51 (inactive),-1.09,-0.388 (inactive),-1.59 (inactive),-0.49 (inactive),0.125 (inactive),-0.643 (inactive),1.54 (inactive),1.45 (inactive),-1.64,0.246
CCCCNC(=O)c1ccc(C#CC(C)(C)C)c(OC(C)=O)c1,0.3,1.75,-0.835,0.13,-1.37,-0.75,-0.103 (inactive),-0.284,-0.221,-0.654 (inactive),0.111,-2.59 (inactive),0.611 (inactive),-1.14 (inactive),-0.517 (inactive),0.516 (inactive),1.27 (inactive),0.256 (inactive),0.116,-0.283
Cc1ccc(NN2C(C(O)c3c(F)cccc3Cl)C=CC3C(=O)N(C4CCCCC4)C(=O)C32)cc1 (stereo not given),0.57,-0.617,0.934,0.949,0.451,-0.511,0.165 (inactive),0.0377,-1.04,0.693 (inactive),0.703,-0.074 (inactive),0.0812 (inactive),-1.12 (inactive),1.47 (inactive),-0.717 (inactive),-0.452 (inactive),0.432 (inactive),0.262,0.122
